Active and inactive are the calls of the source. How the source made its calls: active means hit-call score of the fitted dose curve at least 0.9, where 1 is the maximum; inactive means score below 0.9.
Key:
Settings in all cases: mRNA level, 48 h; actives raise or lower the signal
[1] = read-out: Cyclin D2 (CCND2), CCND2 (gene 894); experiment: LTEA_HepaRG_CCND2: Life Technologies and Expression Analysis (LTEA) Assay for Cyclin D2 (CCND2) using HepaRG (AID 2283449)
Outline: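 Read-out is CCND2 mRNA level measured by qRT-PCR in human HepaRG liver cells and normalised to three housekeeping genes. Chemicals were applied for 48 h at up to 100 uM, with gain or loss fitted relative to 0.5% DMSO.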

[2] = read-out: Cyclin D1 (CCND1), CCND1 (gene 595); experiment: LTEA_HepaRG_CCND1: Life Technologies and Expression Analysis (LTEA) Assay for Cyclin D1 (CCND1) using HepaRG (AID 2283451);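 on AC50: TaqMan qRT-PCR transcript level normalised to ACTB GAPDH and POLR2A housekeeping genes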
Outline: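 Differentiated human HepaRG cells in serum-free induction medium were exposed 48 h to eight half-log concentrations up to 100 uM in 0.5% DMSO; mRNA quantified by TaqMan qRT-PCR, normalized to ACTB, GAPDH, POLR2A, fitted bidirectionally versus DMSO.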

[3] = read-out: catalase (CAT), CAT (gene 847); experiment: LTEA_HepaRG_CAT: Life Technologies and Expression Analysis (LTEA) Assay for catalase (CAT) using HepaRG (AID 2283452);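 on AC50: TaqMan qRT-PCR signal normalized to ACTB GAPDH and POLR2A housekeeping genes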
Outline: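 Expression of CAT was quantified by TaqMan qRT-PCR with ACTB/GAPDH/POLR2A normalization after 48 h chemical exposure of HepaRG. Eight-point half-log series, top 100 uM, in 0.5% DMSO; gain or loss fitted against vehicle.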

[4] = read-out: flavin-containing dimethylaniline monooxygenases 3 (FMO3), FMO3 (gene 2328); experiment: LTEA_HepaRG_FMO3: Life Technologies and Expression Analysis (LTEA) Assay for flavin-containing dimethylaniline monooxygenases 3 (FMO3) using HepaRG (AID 2283453);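 on AC50: FMO3 transcript by TaqMan qRT-PCR normalized to ACTB GAPDH and POLR2A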
Outline: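 HepaRG, 48 h exposure, 8-pt half-log series from 100 uM, 0.5% DMSO vehicle, duplicates; FMO3 transcript by Fluidigm TaqMan qRT-PCR, housekeeping-normalized; gain/loss fit vs DMSO.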

[5] = read-out: Cytochrome P450 (CYP1A1), CYP1A1 (gene 1543); experiment: LTEA_HepaRG_CYP1A1: Life Technologies and Expression Analysis (LTEA) Assay for Cytochrome P450 (CYP1A1) using HepaRG (AID 2283454)
Outline: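 Differentiated HepaRG cells in serum-free induction medium were exposed in duplicate for 48 h to eight half-log concentrations up to 100 uM in 0.5% DMSO. CYP1A1 mRNA was quantified by TaqMan qRT-PCR, normalized to ACTB, GAPDH and POLR2A.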

[6] = read-out: CFLAR gene, CFLAR (gene 8837); experiment: LTEA_HepaRG_CFLAR: Life Technologies and Expression Analysis (LTEA) Assay for CFLAR gene using HepaRG (AID 2283455)
Outline: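 HepaRG, 48 h exposure, 8-pt conc-response (100 uM top, half-log), 0.5% DMSO vehicle, duplicates. CFLAR expression by qRT-PCR; ACTB/GAPDH/POLR2A normalization; gain or loss fit vs DMSO baseline.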

[7] = read-out: Forkhead box O1 (FOXO1), FOXO1 (gene 2308); experiment: LTEA_HepaRG_FOXO1: Life Technologies and Expression Analysis (LTEA) Assay for Forkhead box O1 (FOXO1) using HepaRG (AID 2283456)
Outline: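 Readout is FOXO1 transcript level by multiplexed qRT-PCR against three housekeeping genes, curve-fitted in both directions relative to 0.5% DMSO vehicle. Human HepaRG cultures received chemicals for 48 h, up to 100 uM in half-log steps.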

[8] = read-out: Tumor necrosis factor receptor superfamily member 6 (Homo sapiens) (UniProt P25445); experiment: LTEA_HepaRG_FAS: Life Technologies and Expression Analysis (LTEA) Assay for Fas cell surface death receptor (FAS) using HepaRG (AID 2283447)
Outline: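 FAS transcript level was measured by TaqMan qRT-PCR against three housekeeping genes after 48 h chemical exposure. Cells were HepaRG, 0.5% DMSO vehicle, with a top concentration of 100 uM and half-log dilutions over eight points, in duplicate.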

[9] = read-out: Cyclin Dependent Kinase Inhibitor 1A (CDKN1A), CDKN1A (gene 1026); experiment: LTEA_HepaRG_CDKN1A: Life Technologies and Expression Analysis (LTEA) Assay for Cyclin Dependent Kinase Inhibitor 1A (CDKN1A) using HepaRG (AID 2283450)
Outline: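 Differentiated human HepaRG cells, pre-cultured 48 h, were exposed in duplicate for 48 h in serum-free induction medium to eight half-log concentrations up to 100 uM (0.5% DMSO). CDKN1A mRNA was measured by qRT-PCR, normalized to ACTB/GAPDH/POLR2A, bidirectionally fitted versus DMSO.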

[10] = read-out: Fatty acid synthase (Homo sapiens) (UniProt P49327); experiment: LTEA_HepaRG_FASN: Life Technologies and Expression Analysis (LTEA) Assay for Fatty Acid Synthase (FASN) using HepaRG (AID 2283448)
Outline: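 Transcript-level assay: HepaRG liver cells are treated for 48 h across an eight-point range topping at 100 uM, and FASN mRNA, normalized to three housekeeping genes, is compared with DMSO controls in both directions.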

Chain of Fatty acid synthase (Homo sapiens) (P49327 whole entry, looked up): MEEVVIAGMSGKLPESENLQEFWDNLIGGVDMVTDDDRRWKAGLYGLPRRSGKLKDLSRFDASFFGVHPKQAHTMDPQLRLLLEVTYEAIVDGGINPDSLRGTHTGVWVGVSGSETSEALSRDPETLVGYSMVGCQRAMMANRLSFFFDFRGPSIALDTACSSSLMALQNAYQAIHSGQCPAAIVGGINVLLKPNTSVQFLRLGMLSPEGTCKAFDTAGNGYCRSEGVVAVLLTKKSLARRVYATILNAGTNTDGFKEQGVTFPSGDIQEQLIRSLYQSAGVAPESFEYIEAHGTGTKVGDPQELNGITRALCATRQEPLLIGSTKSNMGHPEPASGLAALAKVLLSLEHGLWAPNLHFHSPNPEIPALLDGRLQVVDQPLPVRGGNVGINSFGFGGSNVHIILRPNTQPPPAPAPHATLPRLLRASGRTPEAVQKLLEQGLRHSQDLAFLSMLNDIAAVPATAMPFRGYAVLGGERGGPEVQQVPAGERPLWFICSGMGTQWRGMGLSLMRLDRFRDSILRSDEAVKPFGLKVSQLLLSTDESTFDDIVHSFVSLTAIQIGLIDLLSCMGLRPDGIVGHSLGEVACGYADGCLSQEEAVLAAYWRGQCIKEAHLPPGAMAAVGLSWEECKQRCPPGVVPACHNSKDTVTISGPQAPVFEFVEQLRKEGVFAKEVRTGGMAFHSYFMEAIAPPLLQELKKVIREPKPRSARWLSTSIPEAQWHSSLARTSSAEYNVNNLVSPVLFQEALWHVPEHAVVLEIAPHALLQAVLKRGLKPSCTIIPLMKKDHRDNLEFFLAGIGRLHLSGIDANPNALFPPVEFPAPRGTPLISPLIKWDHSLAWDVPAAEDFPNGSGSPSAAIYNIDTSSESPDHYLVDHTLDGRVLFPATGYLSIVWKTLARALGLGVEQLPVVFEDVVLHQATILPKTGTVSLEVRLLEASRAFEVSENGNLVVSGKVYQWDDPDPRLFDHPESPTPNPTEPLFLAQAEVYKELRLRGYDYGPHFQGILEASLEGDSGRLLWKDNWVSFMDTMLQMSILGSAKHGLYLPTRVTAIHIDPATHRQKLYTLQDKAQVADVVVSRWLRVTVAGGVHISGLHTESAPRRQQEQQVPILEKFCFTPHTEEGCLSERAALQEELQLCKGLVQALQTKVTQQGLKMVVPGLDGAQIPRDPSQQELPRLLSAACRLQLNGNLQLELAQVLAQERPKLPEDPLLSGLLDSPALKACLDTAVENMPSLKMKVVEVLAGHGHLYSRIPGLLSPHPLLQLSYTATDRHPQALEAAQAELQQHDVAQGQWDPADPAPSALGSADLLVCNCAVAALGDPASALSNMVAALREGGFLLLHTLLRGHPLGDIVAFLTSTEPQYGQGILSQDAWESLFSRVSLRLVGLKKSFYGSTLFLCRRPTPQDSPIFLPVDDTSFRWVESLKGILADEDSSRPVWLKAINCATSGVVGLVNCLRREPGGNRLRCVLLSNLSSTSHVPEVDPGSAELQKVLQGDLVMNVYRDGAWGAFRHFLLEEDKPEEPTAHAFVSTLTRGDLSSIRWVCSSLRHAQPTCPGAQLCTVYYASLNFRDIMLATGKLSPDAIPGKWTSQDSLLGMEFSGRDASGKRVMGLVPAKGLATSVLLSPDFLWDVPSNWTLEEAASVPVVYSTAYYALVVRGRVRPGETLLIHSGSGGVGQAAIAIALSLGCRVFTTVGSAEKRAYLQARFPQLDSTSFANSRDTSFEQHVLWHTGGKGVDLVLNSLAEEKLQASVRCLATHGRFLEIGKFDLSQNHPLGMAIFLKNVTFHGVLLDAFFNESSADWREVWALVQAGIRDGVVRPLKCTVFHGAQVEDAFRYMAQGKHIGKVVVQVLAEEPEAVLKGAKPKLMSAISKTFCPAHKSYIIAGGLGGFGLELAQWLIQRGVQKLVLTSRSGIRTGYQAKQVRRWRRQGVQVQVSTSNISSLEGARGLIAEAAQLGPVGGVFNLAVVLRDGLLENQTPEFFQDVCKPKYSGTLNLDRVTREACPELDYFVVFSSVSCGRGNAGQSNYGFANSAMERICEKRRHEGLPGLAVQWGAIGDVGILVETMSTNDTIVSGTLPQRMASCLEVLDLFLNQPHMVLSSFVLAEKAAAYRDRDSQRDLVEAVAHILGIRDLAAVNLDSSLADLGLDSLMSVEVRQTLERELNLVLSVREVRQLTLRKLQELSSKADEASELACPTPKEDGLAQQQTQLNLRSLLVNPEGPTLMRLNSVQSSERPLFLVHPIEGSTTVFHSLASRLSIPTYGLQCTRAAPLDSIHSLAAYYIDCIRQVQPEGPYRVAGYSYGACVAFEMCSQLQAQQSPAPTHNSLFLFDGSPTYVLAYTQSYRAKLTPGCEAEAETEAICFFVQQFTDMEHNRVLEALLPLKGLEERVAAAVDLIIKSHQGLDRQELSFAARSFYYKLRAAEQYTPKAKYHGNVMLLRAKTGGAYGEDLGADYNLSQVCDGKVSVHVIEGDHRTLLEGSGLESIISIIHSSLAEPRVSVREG

c1ccc2c(c1)Cc1ccccc1-2
outcome [1]: inactive
outcome [2]: inactive
outcome [3]: inactive
outcome [4]: inactive
AC50 [5]: 50 µM (active)
outcome [6]: inactive
outcome [7]: inactive

OCCC(F)(F)C(F)(F)C(F)(F)C(F)(F)C(F)(F)C(F)(F)F
outcome [1]: inactive
outcome [2]: inactive
outcome [3]: inactive
outcome [4]: inactive
AC50 [5]: 84.4 µM (active)
outcome [6]: inactive
outcome [7]: inactive

CCCCCCCC(=O)O
outcome [8]: inactive
outcome [1]: inactive
outcome [9]: inactive
outcome [2]: inactive
outcome [3]: inactive
outcome [4]: inactive
outcome [5]: inactive
outcome [6]: inactive
outcome [7]: inactive

CCN(CC)CCNc1ccc(CNC=O)c2sc3ccc(OC)cc3c(=O)c12
outcome [1]: inactive
outcome [2]: inactive
AC50 [3]: 17.5 µM (active)
AC50 [4]: 34.6 µM (active)
AC50 [5]: 4.07 µM (active)
AC50 [6]: 27.5 µM (active)
AC50 [7]: 13.3 µM (active)

CC(=O)CC(C)(C)O
outcome [8]: inactive
outcome [1]: inactive
outcome [2]: inactive
outcome [3]: inactive
outcome [4]: inactive
outcome [5]: inactive
outcome [6]: inactive
outcome [7]: inactive

CC(C)(C)c1cccc(C(C)(C)C)c1O
outcome [9]: inactive
outcome [2]: inactive
outcome [3]: inactive
outcome [4]: inactive
outcome [5]: inactive
outcome [6]: inactive
outcome [7]: inactive

CC(=O)NC1(c2cccc(F)c2)CCN(CC[C@@]2(c3ccc(Cl)c(Cl)c3)CN(c3ccccc3)C(=O)CO2)CC1
outcome [1]: inactive
outcome [2]: inactive
outcome [3]: inactive
AC50 [4]: 13.1 µM (active)
AC50 [5]: 20 µM (active)
AC50 [6]: 56.1 µM (active)
outcome [7]: inactive

CCCCC(CC)COC(=O)CCCCC(=O)OCC(CC)CCCC (stereo not drawn)
outcome [8]: inactive
outcome [1]: inactive
outcome [2]: inactive
outcome [3]: inactive
outcome [4]: inactive
outcome [5]: inactive
outcome [6]: inactive
outcome [7]: inactive

CC[C@H](C)[C@@H](C(=O)O)n1sc2ccccc2c1=O
outcome [10]: inactive
outcome [1]: inactive
outcome [2]: inactive
outcome [3]: inactive
outcome [4]: inactive
AC50 [5]: 50 µM (active)
outcome [6]: inactive
outcome [7]: inactive

CC(C)CCCCCCOC(=O)CCCCC(=O)OCCCCCCC(C)C
outcome [1]: inactive
outcome [2]: inactive
outcome [3]: inactive
outcome [4]: inactive
AC50 [5]: 50 µM (active)
outcome [6]: inactive
outcome [7]: inactive

O=C(OCCOCCOC(=O)c1ccccc1)c1ccccc1
outcome [10]: inactive
outcome [1]: inactive
outcome [2]: inactive
outcome [3]: inactive
outcome [4]: inactive
AC50 [5]: 50 µM (active)
outcome [6]: inactive
outcome [7]: inactive

Oc1cc2ccccc2c2ccccc12
outcome [2]: inactive
outcome [3]: inactive
outcome [4]: inactive
AC50 [5]: 30.7 µM (active)
outcome [6]: inactive
outcome [7]: inactive

C=C(C)C(=O)OCCC(F)(F)C(F)(F)C(F)(F)C(F)(F)C(F)(F)C(F)(F)F
outcome [8]: inactive
outcome [1]: inactive
outcome [2]: inactive
outcome [3]: inactive
outcome [4]: inactive
AC50 [5]: 10.2 µM (active)
outcome [6]: inactive
outcome [7]: inactive

CC[C@H](c1ccc(O)cc1)[C@@H](CC)c1ccc(O)cc1
AC50 [1]: 62.4 µM (active)
AC50 [2]: 77 µM (active)
AC50 [3]: 78.4 µM (active)
AC50 [4]: 79.9 µM (active)
outcome [5]: inactive
AC50 [6]: 75.7 µM (active)
AC50 [7]: 78.5 µM (active)

OCCC(F)(F)C(F)(F)C(F)(F)C(F)(F)C(F)(F)C(F)(F)C(F)(F)C(F)(F)F
outcome [10]: inactive
outcome [1]: inactive
outcome [9]: inactive
outcome [2]: inactive
outcome [3]: inactive
outcome [4]: inactive
outcome [5]: inactive
outcome [6]: inactive
outcome [7]: inactive

CC(C)(C)CC(C)(C)c1ccc(O)c(-n2nc3ccccc3n2)c1
outcome [1]: inactive
outcome [2]: inactive
outcome [3]: inactive
AC50 [4]: 77.6 µM (active)
AC50 [5]: 41 µM (active)
outcome [6]: inactive
outcome [7]: inactive

CC(C)(C)c1ccc(O)c(C(C)(C)C)c1
AC50 [1]: 0.00316 µM (active)
outcome [2]: inactive
outcome [3]: inactive
outcome [4]: inactive
outcome [5]: inactive
outcome [6]: inactive
outcome [7]: inactive

N#C[C@@H]1CC(F)(F)CN1C(=O)CNC1CC2CCC(C1)N2c1ncccn1 (stereo partly drawn)
outcome [1]: inactive
outcome [9]: inactive
outcome [2]: inactive
outcome [3]: inactive
outcome [4]: inactive
AC50 [5]: 72.1 µM (active)
outcome [6]: inactive
outcome [7]: inactive

COCC(C)O (stereo not drawn)
outcome [1]: inactive
outcome [2]: inactive
outcome [3]: inactive
outcome [4]: inactive
outcome [5]: inactive
outcome [6]: inactive
outcome [7]: inactive

Cc1cc(CCN2CCN(c3nsc4ccccc34)CC2)cc2c1NC(=O)CC2(C)C
AC50 [10]: 50 µM (active)
outcome [2]: inactive
AC50 [3]: 73.4 µM (active)
AC50 [4]: 77.8 µM (active)
AC50 [5]: 7.65 µM (active)
outcome [6]: inactive
outcome [7]: inactive

CN(C)C=O
outcome [10]: inactive
outcome [1]: inactive
outcome [2]: inactive
outcome [3]: inactive
outcome [4]: inactive
outcome [5]: inactive
outcome [6]: inactive
outcome [7]: inactive

O=C(O)Cc1cc(I)c(Oc2cc(I)c(O)c(I)c2)c(I)c1
AC50 [2]: 33.5 µM (active)
AC50 [3]: 45.4 µM (active)
AC50 [4]: 58.1 µM (active)
outcome [5]: inactive
AC50 [6]: 33.5 µM (active)
AC50 [7]: 50.7 µM (active)

From PubChem BioAssay (EPA / NIEHS)
